The values that follow come from ChEMBL document CHEMBL1961873, “Compounds: GSK PKIS; Assays: Nanosyn kinase panel” (2012).

As usually defined, the inhibition is the drop in the measured response relative to a control, in per cent.

Serine/threonine-protein kinase PAK 3 (Homo sapiens), sequence (O75914 whole entry, looked up): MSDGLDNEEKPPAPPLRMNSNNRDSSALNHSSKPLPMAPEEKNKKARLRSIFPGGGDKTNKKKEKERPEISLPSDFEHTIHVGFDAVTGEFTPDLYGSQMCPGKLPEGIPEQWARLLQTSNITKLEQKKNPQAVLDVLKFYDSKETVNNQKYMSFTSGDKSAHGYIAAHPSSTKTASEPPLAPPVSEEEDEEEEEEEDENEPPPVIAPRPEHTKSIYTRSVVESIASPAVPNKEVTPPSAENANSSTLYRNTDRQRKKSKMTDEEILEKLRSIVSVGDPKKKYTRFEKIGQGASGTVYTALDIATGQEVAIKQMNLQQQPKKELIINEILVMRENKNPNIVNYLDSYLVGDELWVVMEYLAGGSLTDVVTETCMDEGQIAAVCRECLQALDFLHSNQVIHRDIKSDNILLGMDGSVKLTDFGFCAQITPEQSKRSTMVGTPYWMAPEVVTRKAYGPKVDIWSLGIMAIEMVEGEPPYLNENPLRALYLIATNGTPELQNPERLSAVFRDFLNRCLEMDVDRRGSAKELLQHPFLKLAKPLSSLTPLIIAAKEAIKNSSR

The target in one assay is Serine/threonine-protein kinase PAK 2 (Homo sapiens) (UniProt Q13177). The note with it: at 1 µM.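 Note: reported values are mean inhibition of PAK2, averaged over measurements.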
Serine/threonine-protein kinase PAK 2 (Homo sapiens), sequence (Q13177 whole entry): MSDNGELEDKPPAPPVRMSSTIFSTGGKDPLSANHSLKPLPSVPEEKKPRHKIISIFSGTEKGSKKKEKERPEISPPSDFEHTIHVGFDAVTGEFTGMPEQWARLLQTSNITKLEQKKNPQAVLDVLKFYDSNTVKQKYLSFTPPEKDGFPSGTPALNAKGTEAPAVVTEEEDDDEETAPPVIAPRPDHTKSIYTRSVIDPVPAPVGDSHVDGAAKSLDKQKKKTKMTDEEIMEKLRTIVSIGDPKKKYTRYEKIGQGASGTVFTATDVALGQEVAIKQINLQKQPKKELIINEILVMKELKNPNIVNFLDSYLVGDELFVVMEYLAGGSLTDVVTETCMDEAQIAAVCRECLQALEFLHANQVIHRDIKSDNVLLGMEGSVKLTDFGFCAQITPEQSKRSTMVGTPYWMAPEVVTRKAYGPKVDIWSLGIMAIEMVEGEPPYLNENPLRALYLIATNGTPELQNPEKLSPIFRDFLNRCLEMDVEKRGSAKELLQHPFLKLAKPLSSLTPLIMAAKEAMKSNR
With `c1ccc(COc2ccc(Nc3ncnc4ccc(-c5ccco5)cc34)cc2)cc1`, the inhibition is -0.42%.
The same measure, in the same setting: for `COc1ccc2c(-c3ccnc(Nc4cccc(OC(F)(F)F)c4)n3)cnn2n1` the value was 2.6%; for `CN1CCC(n2cnc(-c3ccc(F)cc3)c2-c2ccnc(N)n2)CC1`, -0.19%; for `COc1ccc(-c2cc(-c3c[nH]nc3-c3ccccn3)ccn2)cc1`, 1.63%.
Same read-out and setting: for `Cc1cccc(Nc2ncc(-c3ccccc3)o2)c1` the value was 2.06%; for `COC(=O)c1sc(-n2cnc3cc(OC)c(OC)cc32)cc1OCc1ccccc1C(F)(F)F`, 1.84%; for `N#Cc1c(NC(=O)CN2CCOCC2)sc2c1CCCC2`, 0.76%.
As to `COc1ccc(-c2cc3c(N)ncnc3o2)cc1`, the inhibition was -0.84%.
Same read-out and setting: for `N#Cc1c(NC(=O)c2ccc(F)cc2)sc2c1CCCC2` the value was 0.15%; for `Cc1ccc2c(-c3ccnc(Nc4ccccc4)n3)c(-c3ccc(F)cc3)nn2n1`, 1.9%; for `CNC(=O)c1cc(-c2ccc(F)cc2)cc(-c2ccc(S(=O)(=O)N3CCCC3)cc2)c1N`, 0.63%.
On the same count and under the same terms, for `Cc1ccc(O)cc1Nc1ccnc2cc(-c3ccccn3)ccc12` the value was 2.71%.
Same read-out and setting: for `CCc1nn2ncccc2c1-c1ccnc(NC2CC2)n1` the value was 1.62%; for `CCCN1CCC(c2ccc(Nc3nc(Nc4cc(F)ccc4C(N)=O)c4cc[nH]c4n3)c(OC)c2)CC1`, 2.08%; for `Fc1ccc(-c2nn3ccccc3c2-c2ccncc2)cc1`, -0.1%.
In the case of `O=C(O[C@H]1CN[C@H](C#Cc2cc3ncnc(Nc4ccc(Cc5ccccc5)cc4)c3s2)C1)N1CCOCC1`, the inhibition amounted to 0.99%.
Regarding `COc1ccc(-c2nn3ncccc3c2-c2ccnc(Nc3ccc4c(c3)OCCO4)n2)cc1`, the inhibition is 0.11%.
On the same count and under the same terms, for `CN(C)CCOc1ccc(-c2nc(-c3ccncc3)c(-c3ccc4c(c3)CC/C4=N\O)[nH]2)cc1` the value was 2.42%.
Consider `CCN1CCC(CC(=O)Nc2n[nH]c3nnc(-c4cccc(F)c4F)cc23)CC1`, for which the inhibition is 0.33%.
With `COc1cccc(-c2c[nH]c3c(N/N=C/c4ccncc4)ncnc23)c1`, the inhibition worked out at 0.74%.
On the same count and under the same terms, for `Fc1ccc(-c2nn3ncccc3c2-c2ccnc(Nc3ccc4c(c3)OCCO4)n2)cc1` the value was 2.5%; for `COc1cc(Nc2nccc(Nc3ccc4c(C)n[nH]c4c3)n2)cc(OC)c1OC`, 3.21%; for `CC(C)COC(=O)c1ccc2c(c1)/C(=C/Nc1ccc(S(N)(=O)=O)cc1)C(=O)N2`, 0.1%.
On the same count and under the same terms, as for `NS(=O)(=O)c1ccc(N/N=C2\C(=O)Nc3ccc4ncccc4c32)cc1`, the figure is 3.9%; as for `COc1cc(N2CCN(C(C)C)CC2)ccc1Nc1nc(Nc2ccc(F)cc2C(N)=O)c2cc[nH]c2n1`, 2.24%.
Same read-out and setting: as for `CCn1c(-c2nonc2N)nc2c(C#CC(C)(C)O)ncc(OC3CCNCC3)c21`, the figure is 13.5%; as for `CNC(=O)c1cccc(C#Cc2cncnc2Nc2ccc(OCc3cccc(F)c3)c(Cl)c2)c1`, 1.72%.
Consider `Fc1cccc(COc2ccc(Nc3ncnc4sc(-c5ccco5)cc34)cc2Cl)c1`, for which the inhibition is 1.67%.
Still for that read-out and setting: as for `c1ccc(-c2nc3n(c2-c2ccc4c(c2)OCO4)CCC3)nc1`, the figure is -0.63%; as for `O=S(=O)(CCNCc1ccc(-c2ccc3ncnc(Nc4ccc(OCc5cccc(F)c5)c(Cl)c4)c3c2)o1)c1ccccc1`, 3.71%; as for `COc1cc(/C=N/Nc2ncnc3[nH]ncc23)ccc1O`, 1.35%.
Same read-out and setting: for `CS(=O)(=O)CCNCc1coc(-c2ccc3ncnc(Nc4ccc(OCc5ccccc5)cc4)c3c2)c1` the value was 0.14%; for `COc1cc2c(cc1Nc1nc(Nc3ccsc3C(N)=O)c3cc[nH]c3n1)N(C(=O)CN(C)C)CCC2(C)C`, 3.48%.

Another assay addresses Serine/threonine-protein kinase PAK 3 (Homo sapiens) (UniProt O75914). The note with it: at 0.1 µM.
On to `c1ccc(COc2ccc(Nc3ncnc4ccc(-c5ccco5)cc34)cc2)cc1`, for which the inhibition came to 0.44%.
The same measure, in the same setting: as for `COc1ccc2c(-c3ccnc(Nc4cccc(OC(F)(F)F)c4)n3)cnn2n1`, the figure is 5.69%; as for `CN1CCC(n2cnc(-c3ccc(F)cc3)c2-c2ccnc(N)n2)CC1`, 0.98%.
Still for that read-out and setting: for `COc1ccc(-c2cc(-c3c[nH]nc3-c3ccccn3)ccn2)cc1` the value was 5.46%; for `Cc1cccc(Nc2ncc(-c3ccccc3)o2)c1`, 2.83%; for `COC(=O)c1sc(-n2cnc3cc(OC)c(OC)cc32)cc1OCc1ccccc1C(F)(F)F`, 3.84%.
Take `N#Cc1c(NC(=O)CN2CCOCC2)sc2c1CCCC2`: the inhibition amounted to 3.48%.
Same read-out and setting: for `COc1ccc(-c2cc3c(N)ncnc3o2)cc1` the value was -1.87%; for `N#Cc1c(NC(=O)c2ccc(F)cc2)sc2c1CCCC2`, 1.5%.
On to `Cc1ccc2c(-c3ccnc(Nc4ccccc4)n3)c(-c3ccc(F)cc3)nn2n1`, for which the inhibition is 3.55%.
As for `CNC(=O)c1cc(-c2ccc(F)cc2)cc(-c2ccc(S(=O)(=O)N3CCCC3)cc2)c1N`, the inhibition was 3.43%.
Same read-out and setting: for `Cc1ccc(O)cc1Nc1ccnc2cc(-c3ccccn3)ccc12` the value was 4.92%; for `CCc1nn2ncccc2c1-c1ccnc(NC2CC2)n1`, 3.09%.
For the compound `CCCN1CCC(c2ccc(Nc3nc(Nc4cc(F)ccc4C(N)=O)c4cc[nH]c4n3)c(OC)c2)CC1`, the inhibition turned out to be 4.32%.
Same read-out and setting: as for `Fc1ccc(-c2nn3ccccc3c2-c2ccncc2)cc1`, the figure is 1.29%; as for `O=C(O[C@H]1CN[C@H](C#Cc2cc3ncnc(Nc4ccc(Cc5ccccc5)cc4)c3s2)C1)N1CCOCC1`, 3.06%; as for `COc1ccc(-c2nn3ncccc3c2-c2ccnc(Nc3ccc4c(c3)OCCO4)n2)cc1`, 1.09%.
In the case of `CN(C)CCOc1ccc(-c2nc(-c3ccncc3)c(-c3ccc4c(c3)CC/C4=N\O)[nH]2)cc1`, the inhibition came out at 3.85%.
Take `CCN1CCC(CC(=O)Nc2n[nH]c3nnc(-c4cccc(F)c4F)cc23)CC1`: the inhibition came out at 3.91%.
The same measure, in the same setting: for `COc1cccc(-c2c[nH]c3c(N/N=C/c4ccncc4)ncnc23)c1` the value was 1.83%; for `Fc1ccc(-c2nn3ncccc3c2-c2ccnc(Nc3ccc4c(c3)OCCO4)n2)cc1`, 4.83%; for `COc1cc(Nc2nccc(Nc3ccc4c(C)n[nH]c4c3)n2)cc(OC)c1OC`, 2.53%.
The same measure, in the same setting: as for `CC(C)COC(=O)c1ccc2c(c1)/C(=C/Nc1ccc(S(N)(=O)=O)cc1)C(=O)N2`, the figure is -2.65%; as for `NS(=O)(=O)c1ccc(N/N=C2\C(=O)Nc3ccc4ncccc4c32)cc1`, 2.76%.
Turning to `COc1cc(N2CCN(C(C)C)CC2)ccc1Nc1nc(Nc2ccc(F)cc2C(N)=O)c2cc[nH]c2n1`, the inhibition is 2.9%.
Same read-out and setting: as for `CCn1c(-c2nonc2N)nc2c(C#CC(C)(C)O)ncc(OC3CCNCC3)c21`, the figure is 2.99%; as for `CNC(=O)c1cccc(C#Cc2cncnc2Nc2ccc(OCc3cccc(F)c3)c(Cl)c2)c1`, -0.16%.
The same measure, in the same setting: as for `Fc1cccc(COc2ccc(Nc3ncnc4sc(-c5ccco5)cc34)cc2Cl)c1`, the figure is 5.17%; as for `c1ccc(-c2nc3n(c2-c2ccc4c(c2)OCO4)CCC3)nc1`, 1.57%; as for `O=S(=O)(CCNCc1ccc(-c2ccc3ncnc(Nc4ccc(OCc5cccc(F)c5)c(Cl)c4)c3c2)o1)c1ccccc1`, 6.62%.
On the same count and under the same terms, as for `COc1cc(/C=N/Nc2ncnc3[nH]ncc23)ccc1O`, the figure is 4.08%; as for `CS(=O)(=O)CCNCc1coc(-c2ccc3ncnc(Nc4ccc(OCc5ccccc5)cc4)c3c2)c1`, 3.37%.
Regarding `COc1cc2c(cc1Nc1nc(Nc3ccsc3C(N)=O)c3cc[nH]c3n1)N(C(=O)CN(C)C)CCC2(C)C`, the inhibition came to 5.68%.
